Where “and” joins values, the source holds several entries; their conditions need not be identical. Identical values can stand only once. Calls of active or inactive are those of the source. Unless noted, how the calls were made is not given here.
How the values were obtained:
[1] = tested on: Wnt5a (protein binding on small-molecule microarray); assay: Wnt5a binders on small-molecule microarray, primary screen, biophysical, 635/667 nm fluorescence (AID 1142); conditions: 635 nm fluorescence, higher = more signal;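 further: fluorescence read at 667 nm with signal to noise per printed feature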
[2] = cell viability in Huh7 cells, primary screen, cytotoxicity control for HCV replication inhibitor project, CellTiter-Glo luminescence, basal, 48 h (AID 1143); conditions: Huh7 HCV replicon, higher = more signal, called active from +8 up or from −8 down;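 further: Huh7 hepatoma cells carrying a hepatitis C replication reporter with no stimulus; test concentration not given here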
[3] = P. aeruginosa biofilm formation inhibitors, primary screen, PAO1 strain, BacTiter-Glo luminescence, LB-PBS (AID 1144); conditions: 12 h, higher = more signal
[4] = CREB reporter modulators without forskolin, primary screen, cell-based, PC12, CRE-LacZ reporter, unstimulated (AID 1145); conditions: no forskolin, luminescence, 4.5 h, higher = more signal, called active from +8 up or from −8 down
[5] = CREB reporter modulators under forskolin, primary screen, cell-based, PC12, CRE-LacZ reporter, forskolin-stimulated (AID 1146); conditions: luminescence, 4.5 h, higher = more signal, called active from +8 up or from −8 down;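 further: PC12 cells with 6xCRE LacZ reporter stimulated by forskolin 10 µM; beta-galactosidase reporter signal reflecting CREB driven transcription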
[6] = target: Streptavidin (Streptomyces avidinii) (UniProt P22629); assay: streptavidin binders on small-molecule microarray, primary screen, artefact control for SMM compound annotation, biophysical, 635/667 nm fluorescence (AID 1147); conditions: streptavidin binding, higher = more signal;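 further: signal reflects streptavidin binding to arrayed compounds as a control protein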
Streptavidin (Streptomyces avidinii), sequence (P22629 whole entry, looked up): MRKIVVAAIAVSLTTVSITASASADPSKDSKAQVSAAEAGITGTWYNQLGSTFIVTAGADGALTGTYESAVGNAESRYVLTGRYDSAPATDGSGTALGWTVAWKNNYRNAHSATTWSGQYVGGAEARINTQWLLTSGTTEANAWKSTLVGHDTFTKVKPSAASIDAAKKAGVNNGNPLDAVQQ

[7] = small-molecule binders of probe aInhba, primary screen, biochemical, small-molecule microarray, 635/667 nm fluorescence (AID 1148); conditions: higher = more signal;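 further: score merges 667nm spot fluorescence with signal-to-noise for antibody binding to printed compounds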
Torsin-1A (Homo sapiens) [8] = target: Torsin-1A (Homo sapiens) (UniProt O14656); assay: torsin A binders from cell lysate, primary screen, small-molecule microarray, wild-type, 635/667 nm (AID 1149); conditions: COS7 hTOR1A-WT lysate, 635 nm fluorescence, higher = more signal
Torsin-1A (Homo sapiens), sequence (O14656 whole entry, looked up): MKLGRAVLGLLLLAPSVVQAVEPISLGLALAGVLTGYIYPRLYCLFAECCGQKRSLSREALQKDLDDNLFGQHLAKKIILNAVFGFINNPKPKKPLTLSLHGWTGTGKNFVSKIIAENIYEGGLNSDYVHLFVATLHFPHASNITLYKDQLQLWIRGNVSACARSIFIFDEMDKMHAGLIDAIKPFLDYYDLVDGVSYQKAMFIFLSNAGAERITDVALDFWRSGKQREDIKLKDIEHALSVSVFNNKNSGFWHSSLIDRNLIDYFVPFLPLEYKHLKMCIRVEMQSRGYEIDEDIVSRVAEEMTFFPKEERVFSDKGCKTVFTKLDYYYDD

Torsin-1A (Homo sapiens) [9] = target: Torsin-1A (Homo sapiens) (UniProt O14656); assay: small-molecule binders of mutant TOR1A in lysate, primary screen, cell lysate, small-molecule microarray, COS7 lysate, 635/667 nm fluorescence (AID 1150); conditions: COS7 hTOR1A mutant lysate, 635 nm fluorescence, higher = more signal;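 further: score pools 667 nm emission and signal to noise measuring lysate protein binding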
[10] = tested on: Sonic hedgehog protein (Shh); assay: small-molecule binders of Shh protein, primary screen, biochemical, small-molecule microarray, 635/667 nm fluorescence (AID 1151); conditions: small-molecule microarray binding, 635 nm fluorescence; higher = more signal;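 further: Shh protein binding to compounds spotted on small-molecule microarray slides; score combines spot fluorescence intensity with signal-to-noise across triplicate slides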
[11] = E. coli DRC41 culture turbidity changes, primary screen, E. coli filamentation inducer project, strain DRC41, OD650, 48 h (AID 1152);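 further: E. coli MC1000 strain DRC41 lacking acrAB efflux pump and sulA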; conditions: E. coli DRC41 (acrAB sulA), higher = more signal, called active from +8 up or from −8 down
[12] = small-molecule binders of probe aLefty1, primary screen, biochemical, small-molecule microarray, 635/667 nm fluorescence (AID 1153); conditions: higher = more signal;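 further: score merges spot fluorescence with signal-to-noise ratio from the scanned slide images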
[13] = PSAC antagonists in infected red cells, primary screen, cell-based, P. falciparum Indochina, OD700, 1 h (AID 1154); conditions: P. falciparum Indochina infected RBC osmotic lysis, higher = more signal, called active from +8 up or from −8 down
[14] = PSAC antagonists in infected red cells, primary screen, cell-based, P. falciparum Indochina, OD700, 2 h (AID 1155);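 further: lysis reports solute entry through the parasite surface anion channel PSAC; channel blockers reduce lysis of infected cells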; conditions: P. falciparum Indochina infected erythrocytes, osmotic lysis OD700; higher = more signal, called active from +8 up or from −8 down
[15] = osmotic lysis modulators in infected erythrocytes, primary screen, PSAC antagonist project, cell-based, P. falciparum Indochina, OD700, 3 h (AID 1156); conditions: higher = more signal, called active from +8 up or from −8 down
[16] = PSAC antagonists in infected red cells, primary screen, cell-based, P. falciparum Indochina, OD700, 18 h (AID 1157); conditions: P. falciparum Indochina infected erythrocytes, osmotic lysis OD700, 18 h; higher = more signal, called active from +8 up or from −8 down
[17] = modulators of S6 phosphorylation in cells, primary screen, cell-based, A549, cytoblot, luminescence, serum-stimulated (AID 1158); conditions: A549 phospho-S6 cytoblot, 5 h, higher = more signal;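 further: serum-stimulated A549 lung adenocarcinoma cells; signal is phosphorylated S6 detected by cytoblot immunostaining with HRP secondary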
[18] = target: NADPH oxidase 2 (Homo sapiens) (UniProt P04839); assay: NOX2-dependent H2O2 signal modulators, primary screen, NOX inhibitor project, cell-based, HEK293-NOX2, PMA-stimulated, Amplex Red fluorescence (AID 1159); conditions: 45 min, higher = more signal, called active from +8 up or from −8 down; further: test concentration not given here
NADPH oxidase 2 (Homo sapiens), sequence (P04839 whole entry, looked up): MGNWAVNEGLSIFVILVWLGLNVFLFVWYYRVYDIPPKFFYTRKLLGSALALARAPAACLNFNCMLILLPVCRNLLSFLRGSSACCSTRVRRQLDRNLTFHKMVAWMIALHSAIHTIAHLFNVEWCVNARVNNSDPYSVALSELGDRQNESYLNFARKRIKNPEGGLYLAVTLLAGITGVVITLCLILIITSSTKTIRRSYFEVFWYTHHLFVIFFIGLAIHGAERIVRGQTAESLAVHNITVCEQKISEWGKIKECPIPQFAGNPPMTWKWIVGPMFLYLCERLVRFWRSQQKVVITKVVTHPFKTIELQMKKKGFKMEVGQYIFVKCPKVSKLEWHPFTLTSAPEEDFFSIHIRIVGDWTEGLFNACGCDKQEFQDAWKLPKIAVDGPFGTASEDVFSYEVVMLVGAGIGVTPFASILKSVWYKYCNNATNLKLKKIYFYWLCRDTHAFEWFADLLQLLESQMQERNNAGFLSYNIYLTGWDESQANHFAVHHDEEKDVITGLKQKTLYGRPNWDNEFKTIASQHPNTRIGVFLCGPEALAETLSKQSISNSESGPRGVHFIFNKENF

[19] = target: NADPH oxidase 4 (Homo sapiens) (UniProt Q9NPH5); assay: NOX4-dependent H2O2 signal modulators, primary screen, NOX inhibitor project, cell-based, HEK293-NOX4, tetracycline-induced, Amplex Red fluorescence (AID 1160); conditions: 45 min, higher = more signal, called active from +8 up or from −8 down
NADPH oxidase 4 (Homo sapiens), sequence (Q9NPH5 whole entry, looked up): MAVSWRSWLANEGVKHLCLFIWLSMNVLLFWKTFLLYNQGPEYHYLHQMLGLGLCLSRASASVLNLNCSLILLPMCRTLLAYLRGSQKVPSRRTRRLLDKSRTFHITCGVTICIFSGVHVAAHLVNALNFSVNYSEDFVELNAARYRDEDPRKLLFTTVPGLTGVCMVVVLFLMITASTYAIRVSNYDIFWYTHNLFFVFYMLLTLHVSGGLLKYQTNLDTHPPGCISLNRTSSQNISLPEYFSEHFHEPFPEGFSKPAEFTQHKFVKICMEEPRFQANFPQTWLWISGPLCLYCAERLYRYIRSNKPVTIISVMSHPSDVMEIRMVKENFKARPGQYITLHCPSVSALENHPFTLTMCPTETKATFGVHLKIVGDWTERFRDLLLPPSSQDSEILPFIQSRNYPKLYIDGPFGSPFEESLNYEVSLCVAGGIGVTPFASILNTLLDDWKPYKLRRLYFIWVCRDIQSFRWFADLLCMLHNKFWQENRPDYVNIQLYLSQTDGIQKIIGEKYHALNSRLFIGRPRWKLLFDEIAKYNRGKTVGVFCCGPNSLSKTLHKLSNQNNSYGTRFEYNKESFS

[20] = target: NADPH oxidase 5 (Homo sapiens) (UniProt Q96PH1); assay: NOX5-dependent H2O2 signal modulators, primary screen, NOX inhibitor project, cell-based, HEK293-NOX5, Amplex Red fluorescence (AID 1161); conditions: HEK293-NOX5, ionomycin, 45 min, higher = more signal
NADPH oxidase 5 (Homo sapiens), sequence (Q96PH1 whole entry, looked up): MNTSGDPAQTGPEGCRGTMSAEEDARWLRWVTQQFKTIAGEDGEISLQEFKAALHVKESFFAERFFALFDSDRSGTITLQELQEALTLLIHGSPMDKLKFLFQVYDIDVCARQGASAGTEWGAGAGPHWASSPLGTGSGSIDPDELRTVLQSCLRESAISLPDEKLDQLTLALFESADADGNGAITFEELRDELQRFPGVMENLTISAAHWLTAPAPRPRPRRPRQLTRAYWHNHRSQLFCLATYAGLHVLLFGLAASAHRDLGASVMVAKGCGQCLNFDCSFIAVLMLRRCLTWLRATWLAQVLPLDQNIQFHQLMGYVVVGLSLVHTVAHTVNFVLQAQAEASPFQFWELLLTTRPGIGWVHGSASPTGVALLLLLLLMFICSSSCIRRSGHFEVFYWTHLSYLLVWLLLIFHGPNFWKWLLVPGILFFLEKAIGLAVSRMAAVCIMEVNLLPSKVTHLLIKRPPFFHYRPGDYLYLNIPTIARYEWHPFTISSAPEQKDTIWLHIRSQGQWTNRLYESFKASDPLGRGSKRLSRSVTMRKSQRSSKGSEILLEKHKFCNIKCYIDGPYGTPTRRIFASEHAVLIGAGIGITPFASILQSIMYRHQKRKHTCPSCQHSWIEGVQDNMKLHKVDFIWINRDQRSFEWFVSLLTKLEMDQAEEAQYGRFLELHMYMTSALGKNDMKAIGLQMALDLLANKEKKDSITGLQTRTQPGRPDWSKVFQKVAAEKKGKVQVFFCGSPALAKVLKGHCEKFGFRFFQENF

| SMILES | composite z-score [1] | z-score [2] | z-score [3] | z-score [4] | z-score [5] | composite z-score [6] | composite z-score [7] | composite z-score (Torsin-1A (Homo sapiens) [8]) | composite z-score (Torsin-1A (Homo sapiens) [9]) | composite z-score [10] | z-score [11] | composite z-score [12] | z-score [13] | z-score [14] | z-score [15] | z-score [16] | z-score [17] | z-score [18] | z-score [19] | z-score [20] |
| --- | --- | --- | --- | --- | --- | --- | --- | --- | --- | --- | --- | --- | --- | --- | --- | --- | --- | --- | --- | --- |
| C=CC[C@H](O)c1ccc(OCCO)cc1 | -0.0223 and -0.614 | -1.36 (inactive) and -0.878 (inactive) | -0.809 (inactive) and -0.0923 (inactive) | -0.925 (inactive) and 0.18 (inactive) | -0.506 (inactive) and -0.0908 (inactive) | -0.893 and -1.41 | -0.0371 and -0.497 | -0.646 and -1.69 | -0.0897 and -1.66 | -0.125 and 0.891 | -0.349 (inactive) and -0.895 (inactive) | -0.017 and -0.491 | 0.965 (inactive) and 1.27 (inactive) | 0.396 (inactive) and -0.262 (inactive) | -0.0706 (inactive) and -0.94 (inactive) | 0.475 (inactive) and 0.084 (inactive) | 0.263 and 0.368 | -0.317 (inactive) and -0.425 (inactive) | -0.103 (inactive) and 0.574 (inactive) | 0.811 and 0.51 |
| CCOC(=O)C[C@H]1[C@H](OC(=O)c2ccccc2-c2ccccc2)[C@@H](NC(=O)Cc2ccc(OC)cc2)c2cc(OCCCO)ccc2N1C(=O)Cc1ccc(OC)cc1 | 0.18 and 0.0684 | -0.093 (inactive) and -0.267 (inactive) | 0.0825 (inactive) | 0.656 (inactive) and 0.671 (inactive) | -1.2 (inactive) and 0.454 (inactive) | 0.325 and -0.401 | 0.0082 and 0.109 | -0.0109 and -0.752 | 0.24 and 0.161 | 0.857 and -0.501 | 2.52 (inactive) and -0.448 (inactive) | 0.349 and -0.0601 | 2.32 (inactive) and 2.14 (inactive) | -0.672 (inactive) and 0.269 (inactive) | 0.308 (inactive) and -0.142 (inactive) | -1.18 (inactive) and 0.255 (inactive) | 0.551 and -0.0127 | 1.61 (inactive) and 0.265 (inactive) | -0.904 (inactive) and 0.828 (inactive) | 1.79 and 0.274 |
| CCOC(=O)NN=C1C[C@@H](O)[C@@H](O)[C@@H]2[C@@H]3C(=O)N(Cc4ccccc4)C(=O)[C@@H]3CC[C@@H]12 | -0.0099 | 0.162 (inactive) | -0.0519 (inactive) | 0.52 (inactive) | 0.0513 (inactive) | -0.199 | -0.178 | 0.832 | 0.304 | 0.773 | -2.78 (inactive) | -0.641 | 1.04 (inactive) | 0.628 (inactive) | 0.979 (inactive) | 0.403 (inactive) | -0.154 | -0.6 (inactive) | -0.393 (inactive) | -0.365 |
| C[N+](C)(C)CCCCNC(=O)[C@H]1C[C@H]2C(=O)N[C@@H](CCCC[N+](C)(C)C)C(=O)N2[C@H]1c1ccc(O)cc1 | 0.96 and 0.388 | 0.171 (inactive) and -2.13 (inactive) | -0.597 (inactive) and -1.3 (inactive) | -0.541 (inactive) and 0.679 (inactive) | 0.485 (inactive) and -0.16 (inactive) | 0.16 and -1.27 | -0.154 and -0.251 | 2.32 and 1.51 | 0.287 and 0.683 | 2.27 and 2.33 | -0.0772 (inactive) and -0.0145 (inactive) | -0.0984 and -0.447 | -0.373 (inactive) and 0.369 (inactive) | -0.114 (inactive) and -1.21 (inactive) | -1.78 (inactive) and -0.688 (inactive) | 0.154 (inactive) and -2.13 (inactive) | -0.809 and 0.448 | -1.13 (inactive) and -2.89 (inactive) | -0.108 (inactive) and -3.27 (inactive) | -0.693 and -2.66 |
| C[C@@H]1CC[C@H]2C(=O)N3[C@@H](CC[C@@H](C)[C@@H]3c3ccc(-c4ccco4)cc3)C(=O)N2[C@H]1c1ccc(-c2ccco2)cc1 | 0.178 and 0.544 | 0.234 (inactive) and 0.563 (inactive) | 0.598 (inactive) | -0.165 (inactive) and 0.651 (inactive) | 0.371 (inactive) and -0.248 (inactive) | 1.33 and 2.14 | 0.0006 and 0.0895 | 0.967 and 2.1 | 0.411 and 1.47 | 1.44 and 1.19 | -0.581 (inactive) and 0.529 (inactive) | 0.0927 and 0.38 | 0.91 (inactive) and 0.469 (inactive) | -0.0315 (inactive) and -0.262 (inactive) | 0.0919 (inactive) and 1.71 (inactive) | -0.364 (inactive) and -0.853 (inactive) | -0.146 and -0.115 | 0.331 (inactive) and 0.931 (inactive) | -1.03 (inactive) and 0.685 (inactive) | -0.273 and -1.03 |
